The values that follow come from article PMC7862700, “An all-to-all approach to the identification of sequence-specific readers for epigenetic DNA modifications on cytosine”.

Holding throughout (test): DAPPL (digital affinity profiling via proximity ligation, sequencing); 10 mM Tris-HCl pH 7.5, 50 mM NaCl, 1 mM DTT, 4% glycerol, room temperature, 30 min; GST-TFs on glutathione beads, 16-mer random dsDNA library, 0.1% formaldehyde crosslink after washing; high values mean tight binding
What all share (settings): protein: recombinant; tags: N-terminal GST; dsDNA, one strand shown

In one test the target is T1, ELK1 (Homo sapiens, UniProt P19419 1-428).
T1 sequence: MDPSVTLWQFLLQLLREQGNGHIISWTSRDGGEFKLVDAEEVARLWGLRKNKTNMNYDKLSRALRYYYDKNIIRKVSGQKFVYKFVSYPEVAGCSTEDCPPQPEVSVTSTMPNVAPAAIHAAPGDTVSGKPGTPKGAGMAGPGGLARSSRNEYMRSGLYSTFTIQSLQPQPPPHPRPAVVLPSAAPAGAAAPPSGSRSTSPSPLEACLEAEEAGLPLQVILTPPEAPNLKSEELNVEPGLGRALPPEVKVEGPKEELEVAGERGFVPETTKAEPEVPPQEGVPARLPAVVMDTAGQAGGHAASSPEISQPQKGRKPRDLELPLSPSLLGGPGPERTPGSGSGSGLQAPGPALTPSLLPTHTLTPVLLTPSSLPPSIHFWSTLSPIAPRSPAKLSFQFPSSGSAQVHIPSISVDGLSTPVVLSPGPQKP
A digest of the protocol:
(§1)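 Binding signal is defined as a hexamer's read frequency for one factor over its frequency for the tag-only sample. To obtain reads, GST-fused human transcription factors were expressed in yeast, captured on glutathione beads, barcoded with DNA and pooled with that sample. Pools met 200 nmole of a 16-mer random double-stranded DNA library in Tris/NaCl/DTT/glycerol buffer for 30 min at room temperature before washing, 0.1% formaldehyde crosslinking, proximity ligation (BsaI/T4 ligase, 1 h, 37 °C), PCR and Illumina NextSeq500 sequencing.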

The next test addresses T2, ERG (Homo sapiens, UniProt P11308 1-479).
T2 sequence: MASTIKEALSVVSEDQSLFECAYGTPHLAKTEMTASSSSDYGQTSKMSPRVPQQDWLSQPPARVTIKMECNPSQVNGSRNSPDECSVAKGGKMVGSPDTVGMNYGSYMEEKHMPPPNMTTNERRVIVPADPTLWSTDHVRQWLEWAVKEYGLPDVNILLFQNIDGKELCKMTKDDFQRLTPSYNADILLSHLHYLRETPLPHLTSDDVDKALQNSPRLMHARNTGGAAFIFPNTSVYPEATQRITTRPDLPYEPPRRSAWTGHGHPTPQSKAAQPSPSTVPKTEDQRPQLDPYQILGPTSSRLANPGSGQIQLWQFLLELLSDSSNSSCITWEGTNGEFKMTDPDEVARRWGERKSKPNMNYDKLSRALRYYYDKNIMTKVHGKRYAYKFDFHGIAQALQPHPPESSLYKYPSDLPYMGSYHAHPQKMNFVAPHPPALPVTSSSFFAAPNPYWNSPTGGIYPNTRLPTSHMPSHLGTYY
In a few lines: as §1

The next test has as its target ELF1 (Homo sapiens, UniProt P32519 1-619). In a few lines: as §1
In the next test the target is SPIB (Homo sapiens, UniProt Q01892 1-262). A digest of the protocol: as §1
The next test has as its target T3, FEV (Homo sapiens, UniProt Q99581 1-238).
T3 sequence: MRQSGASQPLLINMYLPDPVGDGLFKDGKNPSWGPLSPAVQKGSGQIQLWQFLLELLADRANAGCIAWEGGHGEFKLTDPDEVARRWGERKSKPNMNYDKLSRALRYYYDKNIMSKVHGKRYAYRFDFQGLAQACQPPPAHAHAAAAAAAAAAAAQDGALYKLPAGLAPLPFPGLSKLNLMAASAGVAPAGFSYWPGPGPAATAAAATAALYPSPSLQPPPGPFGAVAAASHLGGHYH
In a few lines:
as §1

A further test has as its target T4, SPIC (Homo sapiens, UniProt Q8N5J4 1-248).
T4 sequence: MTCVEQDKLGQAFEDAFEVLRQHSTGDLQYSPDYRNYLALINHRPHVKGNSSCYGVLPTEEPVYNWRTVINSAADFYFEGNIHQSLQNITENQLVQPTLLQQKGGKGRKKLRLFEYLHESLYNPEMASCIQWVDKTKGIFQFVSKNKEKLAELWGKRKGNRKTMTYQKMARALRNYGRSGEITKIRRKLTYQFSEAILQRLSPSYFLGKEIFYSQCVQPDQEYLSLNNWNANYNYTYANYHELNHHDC
In a few lines:
as §1

In a further test the target is ELF4 (Homo sapiens, UniProt Q99607 1-663). In a few lines:
as §1

The next test addresses T5, ETV2 (Homo sapiens, UniProt O00321 1-342).
T5 sequence: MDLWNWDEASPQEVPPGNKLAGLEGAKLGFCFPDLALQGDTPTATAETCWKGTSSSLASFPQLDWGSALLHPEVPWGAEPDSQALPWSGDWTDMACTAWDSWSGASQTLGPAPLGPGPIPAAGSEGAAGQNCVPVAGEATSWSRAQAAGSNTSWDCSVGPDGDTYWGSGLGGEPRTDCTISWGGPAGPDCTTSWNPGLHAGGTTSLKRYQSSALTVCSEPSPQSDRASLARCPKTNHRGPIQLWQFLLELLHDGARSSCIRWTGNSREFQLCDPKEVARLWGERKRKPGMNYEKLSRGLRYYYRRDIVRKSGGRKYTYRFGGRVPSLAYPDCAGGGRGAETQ
In a few lines:
as §1

The next test concerns the target CRX (Homo sapiens, UniProt O43186 1-299). In a few lines: as §1
In a further test the target is T6, ETV3L (Homo sapiens, UniProt Q6ZN32 1-361).
T6 sequence: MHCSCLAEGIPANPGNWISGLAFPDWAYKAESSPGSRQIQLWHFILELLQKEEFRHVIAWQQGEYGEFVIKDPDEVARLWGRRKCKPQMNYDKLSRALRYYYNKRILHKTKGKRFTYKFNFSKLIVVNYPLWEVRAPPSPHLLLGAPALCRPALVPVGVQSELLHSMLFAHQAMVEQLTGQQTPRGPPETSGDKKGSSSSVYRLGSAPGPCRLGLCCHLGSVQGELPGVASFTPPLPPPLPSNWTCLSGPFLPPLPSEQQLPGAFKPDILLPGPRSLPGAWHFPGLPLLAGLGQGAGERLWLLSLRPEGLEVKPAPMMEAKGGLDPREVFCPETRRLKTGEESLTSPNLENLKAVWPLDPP
A digest of the protocol:
as §1

The target of another test is T7, ETV7 (Homo sapiens, UniProt Q9Y603 1-341).
T7 sequence: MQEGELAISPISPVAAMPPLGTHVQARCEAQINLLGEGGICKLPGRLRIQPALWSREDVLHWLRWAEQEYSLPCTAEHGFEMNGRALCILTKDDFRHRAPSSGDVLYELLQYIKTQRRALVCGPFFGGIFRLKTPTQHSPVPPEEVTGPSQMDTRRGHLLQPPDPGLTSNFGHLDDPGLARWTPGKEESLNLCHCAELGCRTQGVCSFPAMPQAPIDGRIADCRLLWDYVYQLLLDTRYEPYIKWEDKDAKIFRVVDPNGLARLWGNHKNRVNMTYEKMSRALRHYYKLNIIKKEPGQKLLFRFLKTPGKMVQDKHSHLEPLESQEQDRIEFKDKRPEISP
In a few lines: as §1

The next test deals with T8, ETV3 (Homo sapiens, UniProt P41162-2 1-143).
T8 sequence: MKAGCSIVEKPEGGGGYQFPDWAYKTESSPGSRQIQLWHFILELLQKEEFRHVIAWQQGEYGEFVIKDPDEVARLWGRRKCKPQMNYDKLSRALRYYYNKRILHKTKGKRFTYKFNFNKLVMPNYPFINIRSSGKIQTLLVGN
A digest of the protocol: as §1

The next test deals with T9, ELK4 (Homo sapiens, UniProt P28324-2 1-405).
T9 sequence: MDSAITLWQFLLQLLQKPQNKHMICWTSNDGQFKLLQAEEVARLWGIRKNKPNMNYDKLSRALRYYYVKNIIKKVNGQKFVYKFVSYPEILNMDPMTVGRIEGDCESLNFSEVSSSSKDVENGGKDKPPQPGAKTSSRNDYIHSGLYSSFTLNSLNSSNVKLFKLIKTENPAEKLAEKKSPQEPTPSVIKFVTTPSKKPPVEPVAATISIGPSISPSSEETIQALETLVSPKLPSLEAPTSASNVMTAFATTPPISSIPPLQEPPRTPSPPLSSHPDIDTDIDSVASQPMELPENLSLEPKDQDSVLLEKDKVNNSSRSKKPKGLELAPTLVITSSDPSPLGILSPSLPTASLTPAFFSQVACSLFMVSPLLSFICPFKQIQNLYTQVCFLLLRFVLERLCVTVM
A digest of the protocol:
as §1

ELF4, sequence (Q99607 whole entry): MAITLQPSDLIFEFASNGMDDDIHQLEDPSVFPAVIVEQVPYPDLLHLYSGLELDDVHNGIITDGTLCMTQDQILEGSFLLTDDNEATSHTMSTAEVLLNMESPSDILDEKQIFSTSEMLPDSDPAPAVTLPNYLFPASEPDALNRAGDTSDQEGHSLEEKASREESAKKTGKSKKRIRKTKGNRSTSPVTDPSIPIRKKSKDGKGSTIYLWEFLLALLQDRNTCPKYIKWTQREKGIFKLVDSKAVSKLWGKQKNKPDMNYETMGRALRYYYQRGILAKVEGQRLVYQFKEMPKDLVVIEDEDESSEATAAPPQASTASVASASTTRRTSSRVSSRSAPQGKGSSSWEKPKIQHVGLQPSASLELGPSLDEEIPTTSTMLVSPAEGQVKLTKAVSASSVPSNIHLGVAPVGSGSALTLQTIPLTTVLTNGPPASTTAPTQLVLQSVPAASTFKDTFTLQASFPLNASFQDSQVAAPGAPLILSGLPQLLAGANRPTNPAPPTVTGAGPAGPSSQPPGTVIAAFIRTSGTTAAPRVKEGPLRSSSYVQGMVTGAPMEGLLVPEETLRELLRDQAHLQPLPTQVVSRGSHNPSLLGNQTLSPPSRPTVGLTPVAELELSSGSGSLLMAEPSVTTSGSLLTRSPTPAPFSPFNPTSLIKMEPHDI
CRX, sequence (O43186 whole entry): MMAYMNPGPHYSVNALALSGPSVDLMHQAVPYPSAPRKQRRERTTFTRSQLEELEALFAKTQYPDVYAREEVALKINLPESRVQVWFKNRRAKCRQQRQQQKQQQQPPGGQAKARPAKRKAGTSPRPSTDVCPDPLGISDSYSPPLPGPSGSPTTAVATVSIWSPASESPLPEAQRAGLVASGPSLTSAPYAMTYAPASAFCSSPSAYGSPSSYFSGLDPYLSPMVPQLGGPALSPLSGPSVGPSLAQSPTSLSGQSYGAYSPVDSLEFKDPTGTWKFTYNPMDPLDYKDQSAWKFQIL
ELF1, sequence (P32519 whole entry): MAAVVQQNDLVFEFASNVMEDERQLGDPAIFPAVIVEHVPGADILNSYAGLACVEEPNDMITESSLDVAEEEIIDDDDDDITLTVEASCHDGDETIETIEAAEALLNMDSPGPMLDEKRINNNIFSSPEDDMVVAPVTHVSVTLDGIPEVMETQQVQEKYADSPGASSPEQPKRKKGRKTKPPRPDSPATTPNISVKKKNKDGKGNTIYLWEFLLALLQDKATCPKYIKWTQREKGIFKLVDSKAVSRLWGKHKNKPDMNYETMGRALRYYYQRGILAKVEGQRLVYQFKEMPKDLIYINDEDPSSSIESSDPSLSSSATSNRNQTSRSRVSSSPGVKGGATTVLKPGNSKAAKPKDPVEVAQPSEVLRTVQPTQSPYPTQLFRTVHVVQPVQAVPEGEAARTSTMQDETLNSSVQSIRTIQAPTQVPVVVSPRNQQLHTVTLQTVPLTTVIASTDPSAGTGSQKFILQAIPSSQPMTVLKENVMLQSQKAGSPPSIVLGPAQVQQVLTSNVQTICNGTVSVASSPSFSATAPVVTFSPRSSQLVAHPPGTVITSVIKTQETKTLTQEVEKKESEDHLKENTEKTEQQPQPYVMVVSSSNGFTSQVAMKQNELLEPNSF
SPIB, sequence (Q01892 whole entry): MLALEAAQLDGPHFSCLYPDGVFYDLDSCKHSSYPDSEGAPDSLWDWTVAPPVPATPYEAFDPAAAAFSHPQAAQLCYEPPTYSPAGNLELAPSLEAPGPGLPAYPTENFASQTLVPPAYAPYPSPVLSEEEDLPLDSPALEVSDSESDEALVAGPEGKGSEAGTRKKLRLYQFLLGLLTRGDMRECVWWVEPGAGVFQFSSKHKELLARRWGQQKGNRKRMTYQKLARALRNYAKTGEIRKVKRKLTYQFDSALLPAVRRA

Turning to TAGGCA, the binding signal is 1.03 fold enrichment (6-mer frequency, TF over GST control) with ELK1; 1.06 fold enrichment (6-mer frequency, TF over GST control) with ERG; 1.02 fold enrichment (6-mer frequency, TF over GST control) with ELF1; 1.02 fold enrichment (6-mer frequency, TF over GST control) with SPIB; 1.05 fold enrichment (6-mer frequency, TF over GST control) with FEV; 1.11 fold enrichment (6-mer frequency, TF over GST control) with SPIC. In addition, the binding signal with ELF4 is 1.01 fold enrichment (6-mer frequency, TF over GST control); with ETV2, 1.19 fold enrichment (6-mer frequency, TF over GST control); with CRX it was 1.08 fold enrichment (6-mer frequency, TF over GST control); with ETV3L, 1.02 fold enrichment (6-mer frequency, TF over GST control); in the test with ETV7 it was 1.06 fold enrichment (6-mer frequency, TF over GST control); in the test with ETV3, 1.01 fold enrichment (6-mer frequency, TF over GST control).

GGTCCA: the binding signal with SPIC is 1.02 fold enrichment (6-mer frequency, TF over GST control).

With GTTGTC, the binding signal with SPIC is 1.1 fold enrichment (6-mer frequency, TF over GST control); in the test with ELK4, 1.02 fold enrichment (6-mer frequency, TF over GST control).
